Source: PubChem BioAssay AID1159580 (chemical genetic matrix, 2015)
Several values for one entry are separate records, joined by “and”; a condition that tells them apart may be missing. Identical values can stand only once. The campaign covered roughly 5,500 compounds. About 2,000 (36%) were called active. About 18% were inconclusive and are not listed. No stated cut-off is given here; in the data, active means normalized growth mostly below about 0.91 (no sharp cut-off); inconclusive means no clear call, values can overlap the other calls; inactive means mostly above about 0.92. This is one part of the list.

Experiment: chemical genetic growth profiling, strain panel (AID 1159580);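 further: tested at 20 µM; growth read once vehicle control cultures reached saturation at 30 °C; 1 = growth at the plate median or of vehicle wells; lower values mean less growth of the strain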
Details: S. cerevisiae deletion strains, growth OD

Measured: normalized growth

CC(=O)O[C@H]1C[C@@H](OC(C)=O)C(C)(C)C2CC(=O)[C@]3(C)C(CC[C@@]4(C)[C@H](C(=O)O)OC(=O)C5OC543)[C@]21C (stereo partly specified)
inactive: locus YAL021C, strain ccr4, hits give low values 0.96 | locus YAL026C, strain drs2, hits give low values 0.98 | locus YAL030W, strain snc1, hits give low values 1.02 | locus YBL061C, strain skt5, hits give low values 0.995 | locus YBR009C, strain hhf1, hits give low values 0.988 | locus YBR021W, strain FUR4, hits give low values 1.03 | locus YBR023C, strain chs3, hits give low values 1.01 | locus YBR171W, strain sec66, hits give low values 0.984 | locus YBR229C, strain ROT2, hits give low values 0.964 | locus YBR231C, strain swc5, hits give low values 0.988 | locus YBR279W, strain paf1, hits give low values 1.01 | locus YCL011C, strain gbp2, hits give low values 0.982 | locus YCL016C, strain dcc1, hits give low values 0.974 | locus YCL029C, strain bik1, hits give low values 0.979 | locus YCL061C, strain MRC1, hits give low values 0.987 | locus YCL069W, strain vba3, hits give low values 0.991 | locus YCR088W, strain abp1, hits give low values 1 | locus YDL005C, strain med2, hits give low values 0.966 | locus YDL035C, strain GPR1, hits give low values 0.977 | locus YDL040C, strain nat1, hits give low values 0.995 | locus YDL074C, strain BRE1, hits give low values 1.04 | locus YDL101C, strain DUN1, hits give low values 0.991 | locus YDL134C, strain PPH21, hits give low values 1.05 | locus YDL185W, strain tfp1, hits give low values 0.965 | locus YDL192W, strain arf1, hits give low values 0.968 | locus YDR001C, strain nth1, hits give low values 0.994 | locus YDR069C, strain doa4, hits give low values 0.994 | locus YDR101C, strain arx1, hits give low values 0.983 | locus YDR137W, strain rgp1, hits give low values 0.991 | locus YDR159W, strain sac3, hits give low values 1.03 | locus YDR162C, strain NBP2, hits give low values 1.01 | locus YDR195W, strain ref2 0.936 | locus YDR297W, strain sur2, hits give low values 0.993 | locus YDR318W, strain mcm21, hits give low values 0.987 | locus YDR334W, strain swr1, hits give low values 0.976 | locus YDR335W, strain msn5, hits give low values 0.987 | locus YDR388W, hits give low values 0.989 | locus YDR392W, strain spt3, hits give low values 1 | locus YDR502C, strain sam2, hits give low values 1.02 | locus YEL003W, strain gim4, hits give low values 0.994 | locus YEL037C, strain rad23, hits give low values 0.995 | locus YEL061C, strain CIN8 (second series), hits give low values 0.993 | locus YEL061C, strain CIN8, hits give low values 0.979 | locus YER015W, strain faa2, hits give low values 0.987 | locus YER016W, strain bim1, hits give low values 0.987 | locus YER110C, hits give low values 0.979 | locus YER111C, strain swi4, hits give low values 0.987 | locus YER155C, strain BEM2 (second series), hits give low values 0.992 | locus YER155C, strain BEM2, hits give low values 0.996 | locus YER167W, strain BCK2, hits give low values 0.988 | locus YFR010W, strain ubp6, hits give low values 1.02 | locus YGL078C, strain dbp3, hits give low values 1.02 | locus YGL086W, strain mad1, hits give low values 1 | locus YGL167C, strain pmr1, hits give low values 0.993 | locus YGL173C, strain kem1, hits give low values 0.997 | locus YGL227W, strain vid30, hits give low values 0.993 | locus YGL240W, strain doc1, hits give low values 0.974 | locus YGL248W, strain PDE1, hits give low values 1.01 | locus YGL253W, strain hxk2, hits give low values 0.988 | locus YGR135W, strain pre9, hits give low values 1.06 | locus YGR252W, strain gcn5, hits give low values 1.07 | locus YHR013C, strain ard1, hits give low values 0.97 | locus YHR027C, strain rpn1, hits give low values 0.988 | locus YHR030C, strain SLT2, hits give low values 0.981 and 1.01 | locus YHR079C, strain IRE1 (second series), hits give low values 0.983 | locus YHR079C, strain IRE1, hits give low values 1.03 | locus YHR094C, strain hxt1, hits give low values 0.992 | locus YHR129C, strain ARP1, hits give low values 0.987 | locus YHR142W, strain chs7, hits give low values 0.98 | locus YHR200W, strain rpn10, hits give low values 1.02 | locus YIL066C, strain RNR3, hits give low values 0.957 | locus YIL073C, strain SPO22, hits give low values 0.996 | locus YIL125W, strain kgd1, hits give low values 0.992 | locus YIR030C, strain dcg1, hits give low values 0.986 | locus YJL092W, strain hpr5, hits give low values 0.994 | locus YJL095W, strain BCK1 (second series), hits give low values 0.983 | locus YJL095W, strain BCK1, hits give low values 1.08 and 1.01 | locus YJL115W, strain asf1, hits give low values 0.978 | locus YJL129C, strain trk1, hits give low values 0.987 | locus YJL134W, strain LCB3, hits give low values 0.978 | locus YJL154C, strain vps35, hits give low values 0.978 | locus YJL164C, strain tpk1, hits give low values 1.02 | locus YJL166W, strain qcr8, hits give low values 0.977 | locus YJL168C, strain set2, hits give low values 0.996 | locus YJL187C, strain SWE1 (second series), hits give low values 1.01 | locus YJL187C, strain SWE1, hits give low values 0.984
